Compounds without any hit were thinned out: in the full panel of roughly 83,000, 20% have a hit.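 Compound tested at a single concentration for 48 hours in 96-well plates; a percent growth value below 10 was scored as active.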 Unmarked numbers belong to inactive results. Active and inactive are the calls of the source.

14 compounds from PubChem BioAssay (NCI) can be followed below.

Test systems include DU-145 prostate; K-562 leukemia; MALME-3M melanoma; MDA-MB-231 breast; RXF 393 renal; SF-268 CNS; SF-295 CNS; SF-539 CNS; UACC-257 melanoma; M14 melanoma.
Common to all, as to assay: NCI-60 one-dose screen, 48 h (100 = growth as untreated, 0 = no growth, -100 = all killed)
Common to all, as to conditions: 10 µM unless noted

On to `Cn1c2ccccc2c2c(OC(=O)c3ccccc3)c3c(nc21)-c1ccccc1C3`, for which the growth in the experiment on DU-145 prostate is 104%; with K-562 leukemia, 104%; with MALME-3M melanoma, 104%; with MDA-MB-231 breast, 85.6%; in the experiment with RXF 393 renal, 109%; with SF-268 CNS, 96.4%. Also, the growth is 100% with SF-295 CNS, 102% in the experiment with SF-539 CNS, 95.7% in the experiment with UACC-257 melanoma and 93.8% with M14 melanoma.

On to `C[C@]12CC[C@@H]3c4ccc(O)cc4CC[C@H]3[C@@H]1C[C@H](O)C2`, for which the growth was 93.9% in the experiment on DU-145 prostate; 19.7% with K-562 leukemia; 80.5% in the experiment on MALME-3M melanoma; 64.6% in the experiment on MDA-MB-231 breast; 100% with RXF 393 renal; 78.4% in the experiment with SF-268 CNS. In addition, the growth with SF-295 CNS is 87.3%; in the experiment with SF-539 CNS, 73.5%; in the experiment on UACC-257 melanoma it was 78.5%; with M14 melanoma, 52.7%.

As for `CC(=O)c1cc2c(N)c(C(=O)Nc3ccccn3)sc2nc1C`, the growth is 90.8% in the experiment with DU-145 prostate; 97.6% in the experiment with K-562 leukemia; 90.1% in the experiment on MALME-3M melanoma; 87.1% in the experiment on MDA-MB-231 breast; 86.4% in the experiment with RXF 393 renal; 93% in the experiment on SF-268 CNS. The growth is 71.6% in the experiment on SF-295 CNS, 84.9% with SF-539 CNS, 86.4% with UACC-257 melanoma and 54.9% in the experiment with M14 melanoma.

`COc1ccc(NC(=O)Nc2ccc(Nc3nc(C)cc(Nc4ccc(C)cc4)n3)cc2)cc1`: the growth was -95.8% (active) in the experiment on DU-145 prostate; -60.9% (active) in the experiment on K-562 leukemia; -78.7% (active) with MALME-3M melanoma; -75.8% (active) in the experiment with MDA-MB-231 breast; -80.7% (active) in the experiment on RXF 393 renal; -67.9% (active) in the experiment on SF-268 CNS. Also, the growth in the experiment with SF-295 CNS is -66% (active); in the experiment on SF-539 CNS, -89.5% (active); in the experiment on UACC-257 melanoma, -87.8% (active); in the experiment on M14 melanoma, -82.9% (active).

In the case of `C#CCOC(=O)[C@]1(C)CCC[C@]2(C)[C@H]3C[C@H]4C(C(C)C)=C[C@]3(CC[C@H]21)[C@@H]1C(=O)CCC(=O)[C@@H]14`, the growth with DU-145 prostate is 102%; in the experiment with K-562 leukemia it was 77.2%; with MALME-3M melanoma it was 110%; in the experiment on MDA-MB-231 breast it was 74.6%; with RXF 393 renal, 86%; with SF-268 CNS, 99.2%. The growth in the experiment with SF-295 CNS is 83.7%; with SF-539 CNS, 84%; in the experiment on UACC-257 melanoma, 92.3%; with M14 melanoma, 91.9%.

Regarding `COC(=O)/C=C1\SC(=Nc2cccc(Cl)c2)N(CCc2c[nH]c3ccccc23)C1=O`, the growth was 54.5% in the experiment with DU-145 prostate; 24.3% with K-562 leukemia; 45.9% in the experiment on MALME-3M melanoma; 39.5% in the experiment on MDA-MB-231 breast; 44.8% in the experiment with RXF 393 renal; 49.5% in the experiment with SF-268 CNS. In addition, the growth with SF-295 CNS was 55.1%; in the experiment on SF-539 CNS, 69.9%; with UACC-257 melanoma, 37.1%; in the experiment with M14 melanoma, 42.4%.

In the case of `O=[N+]([O-])c1ccc(Oc2ccc(-c3ccccc3)cc2)cc1`, the growth with DU-145 prostate is 97.5%; in the experiment on K-562 leukemia, 70.8%; with MALME-3M melanoma, 109%; in the experiment on MDA-MB-231 breast it was 88.5%; in the experiment with RXF 393 renal it was 102%; in the experiment on SF-268 CNS, 94.5%. The growth in the experiment with SF-295 CNS was 89.4%; in the experiment on SF-539 CNS, 94.7%; with UACC-257 melanoma it was 98.1%; in the experiment on M14 melanoma it was 98.3%.

In the case of `CC(C)(C)c1nn(-c2ccccc2)c2c1COCN2Cc1ccc(Cl)cc1`, the growth in the experiment on DU-145 prostate was 103%; in the experiment with K-562 leukemia it was 47.5%; with MALME-3M melanoma it was 90.2%; with MDA-MB-231 breast, 95.1%; in the experiment with RXF 393 renal, 100%; with SF-268 CNS it was 103%. The growth is 95.9% with SF-295 CNS, 83.6% in the experiment on SF-539 CNS, 114% in the experiment on UACC-257 melanoma and 91.8% in the experiment with M14 melanoma.

Consider `Nc1ccc(C2=NN(C(=O)c3cc(-c4ccc(Cl)cc4)nc4ccccc34)C(c3ccccc3)C2)cc1` (stereo not given), for which the growth is 33.2% in the experiment on DU-145 prostate; 15.6% with K-562 leukemia; 52.5% in the experiment on MALME-3M melanoma; 61.2% in the experiment on MDA-MB-231 breast; -3.58% (active) with RXF 393 renal; 57.3% in the experiment with SF-268 CNS. Besides, the growth with SF-295 CNS is 13.1%; in the experiment with SF-539 CNS it was 14.9%; in the experiment on UACC-257 melanoma, 55.3%; in the experiment with M14 melanoma, 16.9%.

Regarding `COc1cc(C2=NN(C(C)=O)C(c3cccc(Nc4ccnc5cc(C(F)(F)F)ccc45)c3)C2)cc(OC)c1OC` (stereo not given), the growth in the experiment with DU-145 prostate was 55%; in the experiment on K-562 leukemia it was 36.8%; in the experiment with MALME-3M melanoma, 78.9%; in the experiment with MDA-MB-231 breast it was 66.1%; in the experiment with RXF 393 renal it was 55.3%; in the experiment on SF-268 CNS, 52.6%. Moreover, the growth with SF-295 CNS was 53.8%; in the experiment on SF-539 CNS, 76.6%; with UACC-257 melanoma, 79%; with M14 melanoma it was 29.7%.

For the compound `O=C1c2ccccc2C(=O)c2c1oc1c2c(=O)[nH]c2ccccc21`, the growth was 82% in the experiment with DU-145 prostate; 55.2% in the experiment on K-562 leukemia; 124% in the experiment with MALME-3M melanoma; 10.3% in the experiment with MDA-MB-231 breast; 97.2% in the experiment with RXF 393 renal; 91% with SF-268 CNS. The growth in the experiment with SF-295 CNS is 92.7%; in the experiment with SF-539 CNS, 90.3%; in the experiment with UACC-257 melanoma, 112%; in the experiment on M14 melanoma, 73.4%.

For `CCCCn1c(=O)c(/C=C/C(=O)/C=C/c2ccc(OC)cc2)cc2cc(Cl)ccc21`, the growth with DU-145 prostate is 53.5%; with K-562 leukemia, 25.2%; in the experiment on MALME-3M melanoma it was 119%; in the experiment on MDA-MB-231 breast, 83.8%; in the experiment with RXF 393 renal, 84.5%; with SF-268 CNS, 42.6%. Besides, the growth in the experiment with SF-295 CNS was 19.9%; in the experiment on SF-539 CNS, 91.8%; in the experiment on UACC-257 melanoma, 92.1%; in the experiment with M14 melanoma, 95%.

As to `CCCCc1n(Cc2ccc3ccccc3n2)cc[n+]1Cc1ccc2ccccc2c1`, the growth was 25.1% in the experiment with DU-145 prostate; 6.43% (active) with K-562 leukemia; -22.2% (active) in the experiment with MALME-3M melanoma; -29.2% (active) in the experiment with MDA-MB-231 breast; -14.3% (active) in the experiment with RXF 393 renal; 19.3% in the experiment on SF-268 CNS. The growth in the experiment with SF-295 CNS was 0.543% (active); in the experiment on SF-539 CNS it was 14.3%; in the experiment on UACC-257 melanoma, -32.7% (active); in the experiment with M14 melanoma, -16.9% (active).

Turning to `COc1ccc2c(c1)/C(=C1\S/C(=N/c3nnc(C)s3)NC1=O)C(=O)N2Cc1ccc(Cl)cc1`, the growth in the experiment with DU-145 prostate was 52.4%; with K-562 leukemia, 38.3%; in the experiment with MALME-3M melanoma it was 72.5%; with MDA-MB-231 breast, 89.5%; in the experiment with RXF 393 renal, 75.8%; in the experiment with SF-268 CNS it was 46%. In addition, the growth in the experiment on SF-295 CNS is 14.9%; in the experiment with SF-539 CNS, 48.7%; in the experiment with UACC-257 melanoma, 83.6%; in the experiment on M14 melanoma, 45.6%.
